Holding throughout (design): scale not given: direction of the effect not stated beside the values
In assay [1] the target is Protein translocase subunit SecA (Escherichia coli (strain K12)) (UniProt P10408). Briefly: Assay to Identify E. coli SecA ATPase Inhibitors. It counts as functional. The settings on record: 30 µM.
The target in assay [2] is T1, Ubiquitin-activating enzyme e1, putative (Leishmania donovani (strain BPK282A1)) (UniProt E9BSI1).
T1 sequence (whole entry): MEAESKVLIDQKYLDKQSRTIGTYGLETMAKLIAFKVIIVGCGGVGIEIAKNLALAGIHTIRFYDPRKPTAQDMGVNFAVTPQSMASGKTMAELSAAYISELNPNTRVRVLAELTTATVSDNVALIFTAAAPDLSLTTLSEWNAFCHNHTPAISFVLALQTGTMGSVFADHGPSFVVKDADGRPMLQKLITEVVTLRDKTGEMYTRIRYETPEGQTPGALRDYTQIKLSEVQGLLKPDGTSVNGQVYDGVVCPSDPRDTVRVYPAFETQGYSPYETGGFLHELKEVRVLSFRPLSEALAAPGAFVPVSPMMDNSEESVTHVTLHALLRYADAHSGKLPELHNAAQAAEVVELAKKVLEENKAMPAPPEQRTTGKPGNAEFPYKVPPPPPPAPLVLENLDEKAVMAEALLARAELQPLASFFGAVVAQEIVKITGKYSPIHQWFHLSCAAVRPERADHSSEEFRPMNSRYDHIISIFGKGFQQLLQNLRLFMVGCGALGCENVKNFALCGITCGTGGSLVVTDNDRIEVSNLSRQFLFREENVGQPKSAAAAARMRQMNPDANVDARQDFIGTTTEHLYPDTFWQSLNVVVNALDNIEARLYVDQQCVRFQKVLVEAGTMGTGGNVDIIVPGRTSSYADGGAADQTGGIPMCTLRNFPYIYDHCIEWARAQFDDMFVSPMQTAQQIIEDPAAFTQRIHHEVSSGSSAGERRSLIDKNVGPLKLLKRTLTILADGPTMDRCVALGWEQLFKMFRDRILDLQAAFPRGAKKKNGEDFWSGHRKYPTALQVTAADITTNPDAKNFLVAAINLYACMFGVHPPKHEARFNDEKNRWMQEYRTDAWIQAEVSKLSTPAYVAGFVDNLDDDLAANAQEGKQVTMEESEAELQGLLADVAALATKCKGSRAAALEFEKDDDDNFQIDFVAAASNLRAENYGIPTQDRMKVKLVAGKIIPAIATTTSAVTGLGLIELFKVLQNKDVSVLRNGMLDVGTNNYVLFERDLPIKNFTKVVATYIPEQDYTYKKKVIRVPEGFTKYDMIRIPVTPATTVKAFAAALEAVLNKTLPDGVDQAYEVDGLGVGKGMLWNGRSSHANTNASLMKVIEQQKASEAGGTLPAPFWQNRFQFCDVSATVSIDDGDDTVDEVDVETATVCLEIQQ
Description: Leishmania donovani Ubiquitin Activating Enzyme (LdE1). The settings on record: 30 µM. The format is functional.

Assay [3] deals with AMP-activated protein kinase, AMPK (Homo sapiens) (UniProt P54646+O43741+P54619+Q9UGJ0+Q9Y478+Q13131+Q9UGI9). Briefly: AMP-dependent Kinase enzyme assay. An in vitro enzyme assay that detects ADP turnover that is directly proportional to AMPK activity. This uses naive AMPK that is activated during the assay with MK-8722. The settings on record: 30 µM. It counts as functional.

In assay [4] the target is Sialic acid-binding Ig-like lectin 9 (Homo sapiens) (UniProt Q9Y336). Description: Hs-Siglec9 ALPHAscreen SOP 20170721. Particulars: 10 µM. (In general: Bead proximity is the source of the signal in Alpha formats.)
Sequence of Sialic acid-binding Ig-like lectin 9 (Homo sapiens) (Q9Y336 whole entry): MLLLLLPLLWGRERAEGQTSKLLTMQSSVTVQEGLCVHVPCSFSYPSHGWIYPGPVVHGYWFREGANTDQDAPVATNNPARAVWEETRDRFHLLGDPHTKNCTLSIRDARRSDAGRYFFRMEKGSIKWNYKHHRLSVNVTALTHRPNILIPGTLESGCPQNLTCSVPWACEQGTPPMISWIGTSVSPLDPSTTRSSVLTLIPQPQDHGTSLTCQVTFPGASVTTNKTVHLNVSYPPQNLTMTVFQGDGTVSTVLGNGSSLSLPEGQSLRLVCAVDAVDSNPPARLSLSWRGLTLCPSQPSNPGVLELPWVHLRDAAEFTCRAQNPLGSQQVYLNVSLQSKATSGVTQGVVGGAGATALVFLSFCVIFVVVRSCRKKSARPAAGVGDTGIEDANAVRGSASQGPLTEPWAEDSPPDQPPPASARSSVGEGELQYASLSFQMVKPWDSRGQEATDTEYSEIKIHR
For assay [5], the system named is Trypanosoma cruzi. Briefly: Trypanosoma cruzi phosphomannomutase and mannose-1-phosphate guanylyltransferase assay. It counts as functional. Particulars: 10 µM.
Assay [6] deals with T2, Arginase-2, mitochondrial (Homo sapiens) (UniProt P78540).
T2 sequence (whole entry): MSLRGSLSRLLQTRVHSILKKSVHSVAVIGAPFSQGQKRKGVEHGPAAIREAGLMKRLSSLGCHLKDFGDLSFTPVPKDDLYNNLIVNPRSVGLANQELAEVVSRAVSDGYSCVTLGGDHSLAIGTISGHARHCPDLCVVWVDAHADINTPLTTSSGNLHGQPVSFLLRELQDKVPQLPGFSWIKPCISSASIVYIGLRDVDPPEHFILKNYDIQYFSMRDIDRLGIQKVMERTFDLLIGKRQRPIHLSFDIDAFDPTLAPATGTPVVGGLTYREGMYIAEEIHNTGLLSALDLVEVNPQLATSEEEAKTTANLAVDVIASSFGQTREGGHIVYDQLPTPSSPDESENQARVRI
Description: in vitro enzyme assay to detect the production of urea directly proportional to the activity of Arginase II. Further: in the data most compounds retested in dose-response had high values. It counts as functional. Particulars: 33.3 µM.

Assay [7] has as its target T3, Proteasome subunit beta (Trypanosoma cruzi) (UniProt O96673).
T3 sequence (whole entry): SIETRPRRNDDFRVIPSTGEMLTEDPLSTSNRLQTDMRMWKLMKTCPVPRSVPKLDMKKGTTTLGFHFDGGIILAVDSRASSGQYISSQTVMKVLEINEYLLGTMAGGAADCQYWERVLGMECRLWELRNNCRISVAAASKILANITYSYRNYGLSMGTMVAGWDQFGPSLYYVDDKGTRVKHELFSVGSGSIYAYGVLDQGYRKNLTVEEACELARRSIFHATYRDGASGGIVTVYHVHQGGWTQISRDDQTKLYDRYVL
Description: Trypanosoma cruzi proteasome chymotrypsin-like activity (TcProtChymo) assay. Further: in the data most compounds retested in dose-response had high values. The settings on record: 9.37 µM. The format is functional.

The species named for assay [8] is Homo sapiens. Description: To identify inhibition of the IFN signalling (Jak-Stat) pathway via expression of an eGFP reporter gene under the control of an IFN-stimulated response element (ISRE) containing MxA promoter. The settings on record: 30 µM. It counts as functional. In general terms: In a reporter assay the amount or activity of a reporter protein is the signal.

The target in assay [9] is T4, Tyrosyl-tRNA synthetase, putative (Trypanosoma cruzi (strain CL Brener)) (UniProt Q4DSP6).
T4 sequence (whole entry): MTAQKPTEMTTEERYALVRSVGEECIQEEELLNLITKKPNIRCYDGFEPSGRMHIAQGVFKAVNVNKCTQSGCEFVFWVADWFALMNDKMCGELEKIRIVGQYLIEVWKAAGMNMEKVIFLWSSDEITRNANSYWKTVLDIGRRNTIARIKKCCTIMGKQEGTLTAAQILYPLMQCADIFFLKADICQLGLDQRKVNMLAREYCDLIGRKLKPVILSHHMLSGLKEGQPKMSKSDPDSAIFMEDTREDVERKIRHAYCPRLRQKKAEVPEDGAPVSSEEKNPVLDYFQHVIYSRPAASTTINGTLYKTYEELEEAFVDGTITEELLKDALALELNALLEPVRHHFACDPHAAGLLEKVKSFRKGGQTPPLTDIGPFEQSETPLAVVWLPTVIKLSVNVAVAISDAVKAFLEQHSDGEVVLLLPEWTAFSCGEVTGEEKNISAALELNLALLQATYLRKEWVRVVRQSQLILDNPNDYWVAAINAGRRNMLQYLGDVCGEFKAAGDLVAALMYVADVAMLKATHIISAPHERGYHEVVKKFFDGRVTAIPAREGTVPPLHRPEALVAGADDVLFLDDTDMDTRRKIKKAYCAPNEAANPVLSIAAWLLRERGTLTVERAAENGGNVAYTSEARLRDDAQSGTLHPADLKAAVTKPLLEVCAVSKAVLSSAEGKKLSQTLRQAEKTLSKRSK
Briefly: Trypanosoma cruzi tyrosyl tRNA synthetase (TcYRS) _High Tyrosine SOP. Further: in the data most compounds retested in dose-response had high values. It counts as functional. Particulars: 30 µM.

Assay [10] has as its target T4, Tyrosyl-tRNA synthetase, putative (Trypanosoma cruzi (strain CL Brener)). Description: Trypanosoma cruzi tyrosyl tRNA synthetase (TcYRS) SOP. It counts as functional. The settings on record: 30 µM.
Assay [11] addresses Chromo domain-containing protein 1 (Saccharomyces cerevisiae (strain ATCC 204508 / S288c) (Baker's yeast)) (UniProt P32657). Description: ScCHD-1 Enzyme Inhibition Assay. Further: in the data most compounds retested in dose-response had high values. The format is functional. Particulars: 30 µM.

For some of these results: Measured potencies and affinities stand elsewhere.

Sequence of Chromo domain-containing protein 1 (Saccharomyces cerevisiae (strain ATCC 204508 / S288c) (Baker's yeast)) (P32657 whole entry, the tested form may be a part): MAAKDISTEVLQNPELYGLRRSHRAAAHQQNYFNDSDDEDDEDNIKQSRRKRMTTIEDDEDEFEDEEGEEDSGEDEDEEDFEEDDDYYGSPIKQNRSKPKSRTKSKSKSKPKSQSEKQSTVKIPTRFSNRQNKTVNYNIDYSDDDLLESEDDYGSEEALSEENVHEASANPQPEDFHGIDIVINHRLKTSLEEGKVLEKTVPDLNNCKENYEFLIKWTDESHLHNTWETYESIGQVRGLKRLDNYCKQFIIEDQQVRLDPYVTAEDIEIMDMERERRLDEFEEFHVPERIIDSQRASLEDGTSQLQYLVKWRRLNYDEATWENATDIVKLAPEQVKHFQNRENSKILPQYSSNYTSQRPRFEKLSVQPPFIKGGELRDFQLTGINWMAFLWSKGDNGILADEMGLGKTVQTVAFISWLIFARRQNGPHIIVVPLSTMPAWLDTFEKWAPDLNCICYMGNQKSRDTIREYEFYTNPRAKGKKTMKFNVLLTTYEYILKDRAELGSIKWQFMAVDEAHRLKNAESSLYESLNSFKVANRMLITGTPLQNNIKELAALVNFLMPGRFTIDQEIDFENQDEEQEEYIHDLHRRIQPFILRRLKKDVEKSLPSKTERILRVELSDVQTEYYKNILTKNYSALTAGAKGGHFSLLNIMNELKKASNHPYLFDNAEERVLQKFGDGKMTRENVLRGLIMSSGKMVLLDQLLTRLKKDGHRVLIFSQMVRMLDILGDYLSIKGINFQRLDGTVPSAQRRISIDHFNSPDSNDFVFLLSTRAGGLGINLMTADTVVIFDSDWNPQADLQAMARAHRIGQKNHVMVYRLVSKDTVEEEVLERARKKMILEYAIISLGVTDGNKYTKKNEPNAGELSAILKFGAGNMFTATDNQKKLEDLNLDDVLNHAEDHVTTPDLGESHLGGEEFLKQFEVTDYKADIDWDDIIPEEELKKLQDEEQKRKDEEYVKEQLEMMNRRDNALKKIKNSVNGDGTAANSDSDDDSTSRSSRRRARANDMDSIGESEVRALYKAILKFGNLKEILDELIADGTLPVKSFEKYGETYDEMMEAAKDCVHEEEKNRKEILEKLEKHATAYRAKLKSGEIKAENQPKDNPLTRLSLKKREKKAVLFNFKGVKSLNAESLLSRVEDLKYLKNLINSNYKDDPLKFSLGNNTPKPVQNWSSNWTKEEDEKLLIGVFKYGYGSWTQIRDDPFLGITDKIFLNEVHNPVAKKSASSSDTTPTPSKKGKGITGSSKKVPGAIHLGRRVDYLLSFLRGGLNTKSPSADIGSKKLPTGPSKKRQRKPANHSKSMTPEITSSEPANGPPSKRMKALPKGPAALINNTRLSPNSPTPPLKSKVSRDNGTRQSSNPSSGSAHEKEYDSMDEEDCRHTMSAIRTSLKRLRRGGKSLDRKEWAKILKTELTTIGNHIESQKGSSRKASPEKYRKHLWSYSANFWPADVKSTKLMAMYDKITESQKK
Sequence of Protein translocase subunit SecA (Escherichia coli (strain K12)) (P10408 whole entry): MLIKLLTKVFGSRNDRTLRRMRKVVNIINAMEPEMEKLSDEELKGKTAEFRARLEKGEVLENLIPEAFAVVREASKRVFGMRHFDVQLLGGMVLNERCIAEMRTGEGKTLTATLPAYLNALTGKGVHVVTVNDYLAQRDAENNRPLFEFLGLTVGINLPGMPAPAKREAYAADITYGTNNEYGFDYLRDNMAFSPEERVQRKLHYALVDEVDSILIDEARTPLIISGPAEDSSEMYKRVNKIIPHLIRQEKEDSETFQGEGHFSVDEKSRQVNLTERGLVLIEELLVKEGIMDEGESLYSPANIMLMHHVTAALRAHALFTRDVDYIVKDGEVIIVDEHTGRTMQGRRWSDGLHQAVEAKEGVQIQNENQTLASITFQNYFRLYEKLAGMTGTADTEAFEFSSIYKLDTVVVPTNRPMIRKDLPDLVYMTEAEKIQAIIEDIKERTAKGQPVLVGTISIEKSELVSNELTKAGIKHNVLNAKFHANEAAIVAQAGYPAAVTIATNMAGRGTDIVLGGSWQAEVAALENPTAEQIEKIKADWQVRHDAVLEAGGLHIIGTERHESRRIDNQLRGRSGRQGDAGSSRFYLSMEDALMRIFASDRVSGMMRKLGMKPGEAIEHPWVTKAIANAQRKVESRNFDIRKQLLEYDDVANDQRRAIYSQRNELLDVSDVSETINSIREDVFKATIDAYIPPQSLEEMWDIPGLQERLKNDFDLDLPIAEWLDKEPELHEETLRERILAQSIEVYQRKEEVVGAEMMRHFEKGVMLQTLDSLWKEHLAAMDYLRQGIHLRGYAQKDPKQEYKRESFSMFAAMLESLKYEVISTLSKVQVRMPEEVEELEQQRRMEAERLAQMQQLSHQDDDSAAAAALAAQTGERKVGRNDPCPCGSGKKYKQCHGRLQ

Regarding `CCOCC(=O)N1C[C@@H]2COC[C@H](c3nc(C)no3)[C@@H]2C1`, the Percent Effect in assay [1] was -1.23%; in assay [2] it was -5.41%; in assay [3], 5.84%; in assay [4], -1.1%; in assay [5], 0.586%; in assay [6], 2.5%. Further, the Percent Effect in assay [7] was 9.21%; in [8], 1.97%; in assay [9] it was -15.8%; in assay [10] it was -1.22%; in assay [11] it was -2.33%.

`COc1c(CNCC(c2cccc(F)c2)N(C)C)c(C(C)C)nn1C` (stereo not drawn): the Percent Effect in assay [1] was -2.21%; in assay [2] it was 5.2%; in [3], -2.29%; in [4], -6.06%; in assay [5], 4.6%; in [6] it was -3.16%. Also, the Percent Effect in assay [7] was 4.61%; in [8], 5.62%; in assay [9], 0%; in assay [10], 9.41%; in [11] it was -5.27%.

Turning to `O=C1CC(c2ccc(C(=O)O)cc2)c2ncn(-c3ccccc3)c2N1` (stereo not drawn), the Percent Effect was -4.54% in assay [1]; 9.33% in assay [2]; -172% in assay [3]; -2.38% in assay [4]; 0.786% in [5]; -8.63% in [6]. In addition, the Percent Effect is 19.2% in assay [7]; 2.29% in assay [8]; 9.52% in assay [9]; 7.69% in [10]; -7.97% in assay [11].

Regarding `Cc1noc([C@@H]2CC[C@@H]3[C@@H](CCN3S(=O)(=O)c3cccnc3)O2)n1`, the Percent Effect in assay [1] was -1.26%; in assay [2], 5.41%; in assay [3], 9.76%; in assay [4], -4.15%; in assay [5] it was -3.12%; in assay [6], 1.67%. Moreover, the Percent Effect in [7] was determined as 9.89%; in assay [8], 3.62%; in assay [9] it was 6.93%; in assay [10], 13.4%; in assay [11] it was 3.12%.

In the case of `CN(C)CCNC(=O)c1ccc(OC2CCN(S(C)(=O)=O)CC2)c(Cl)c1`, the Percent Effect in assay [1] is -6.99%; in assay [2], 18.9%; in assay [3], -3.92%; in [4] it was 19.3%; in assay [5], 8.5%; in assay [6], 3.23%. Besides, the Percent Effect in assay [7] is 13.8%; in assay [8] it was -5.52%; in assay [9], 7.53%; in [10] it was 21%; in [11], -4.57%.

For `CC(C)c1nc(CN(C)CC2CCN(CCO)CC2)no1`, the Percent Effect in [1] is -2.78%; in [2], 0%; in assay [3], -3.56%; in assay [4] it was 0.371%; in assay [5] it was -1.35%; in assay [6], 2.86%. Further, the Percent Effect in assay [7] was 1.9%; in assay [8], 1.02%; in assay [9], 2.65%; in assay [10] it was 9.76%; in assay [11], -3.71%.

As for `COc1cccc(CCC2CCCN(C(=O)c3n[nH]c4c3CCC4)C2)c1` (stereo not drawn), the Percent Effect is -4.51% in assay [1]; -18.9% in assay [2]; 3.21% in assay [3]; 4.19% in assay [4]; -1.35% in assay [5]; -8.1% in [6]. The Percent Effect in [7] is 5.69%; in assay [8], 46.1%; in assay [9] it was 11.1%; in assay [10], 2.44%; in assay [11], -1.85%.

As for `COCc1ncn2c1CN(C(=O)C1CC=CC1)CC2`, the Percent Effect in assay [1] is -10.3%; in assay [2] it was 2.7%; in [3] it was -2.21%; in assay [4], -3.27%; in assay [5], -2.64%; in assay [6], -1.74%. Moreover, the Percent Effect in assay [7] amounted to 3.69%; in assay [8], 2.37%; in [9], 6.45%; in assay [10], 11.1%; in assay [11] it was 0.611%.

The values are drawn from ChEMBL document CHEMBL3988442, “University of Dundee, Small-Polar-MMV Screening Library” (2021).
